Experiments:
[1] = biological target: T1, 3-phosphoinositide-dependent protein kinase 1 (Homo sapiens) (UniProt O15530); details: at 0.1 µM;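 also: values are mean inhibition of PDK1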
T1 sequence (whole entry): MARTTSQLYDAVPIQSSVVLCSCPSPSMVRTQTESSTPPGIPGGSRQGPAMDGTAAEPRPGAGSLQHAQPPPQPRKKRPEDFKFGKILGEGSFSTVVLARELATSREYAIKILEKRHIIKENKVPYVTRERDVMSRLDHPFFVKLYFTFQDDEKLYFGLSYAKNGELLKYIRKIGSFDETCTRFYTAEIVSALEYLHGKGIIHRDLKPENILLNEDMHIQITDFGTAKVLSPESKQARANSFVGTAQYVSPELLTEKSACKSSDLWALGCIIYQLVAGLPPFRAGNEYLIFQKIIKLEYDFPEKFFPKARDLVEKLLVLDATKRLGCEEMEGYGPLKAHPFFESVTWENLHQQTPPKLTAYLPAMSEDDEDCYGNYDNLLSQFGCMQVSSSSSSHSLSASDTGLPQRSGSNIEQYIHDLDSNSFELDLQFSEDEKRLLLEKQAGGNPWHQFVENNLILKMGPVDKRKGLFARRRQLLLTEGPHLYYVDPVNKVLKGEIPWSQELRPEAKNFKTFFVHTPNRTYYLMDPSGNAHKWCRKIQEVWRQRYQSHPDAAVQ

[2] = biological target: cAMP-dependent protein kinase catalytic subunit alpha (Homo sapiens) (UniProt P17612); details: at 0.1 µM
[3] = biological target: cAMP-dependent protein kinase catalytic subunit alpha (Homo sapiens) (UniProt P17612); details: at 1 µM
[4] = biological target: Protein kinase C alpha type (Homo sapiens) (UniProt P17252); details: at 0.1 µM
[5] = biological target: Protein kinase C alpha type (Homo sapiens) (UniProt P17252); details: at 1 µM
[6] = biological target: Protein kinase C beta type (Homo sapiens) (UniProt P05771); details: at 0.1 µM
[7] = biological target: Protein kinase C beta type (Homo sapiens) (UniProt P05771); details: at 1 µM
[8] = biological target: Protein kinase C eta type (Homo sapiens) (UniProt P24723); details: at 0.1 µM
[9] = biological target: Protein kinase C eta type (Homo sapiens) (UniProt P24723); details: at 1 µM
[10] = biological target: Protein kinase C gamma type (Homo sapiens) (UniProt P05129); details: at 0.1 µM;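 also: values are mean percent inhibition of PKC gamma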

Sequence of Protein kinase C eta type (Homo sapiens) (P24723 whole entry): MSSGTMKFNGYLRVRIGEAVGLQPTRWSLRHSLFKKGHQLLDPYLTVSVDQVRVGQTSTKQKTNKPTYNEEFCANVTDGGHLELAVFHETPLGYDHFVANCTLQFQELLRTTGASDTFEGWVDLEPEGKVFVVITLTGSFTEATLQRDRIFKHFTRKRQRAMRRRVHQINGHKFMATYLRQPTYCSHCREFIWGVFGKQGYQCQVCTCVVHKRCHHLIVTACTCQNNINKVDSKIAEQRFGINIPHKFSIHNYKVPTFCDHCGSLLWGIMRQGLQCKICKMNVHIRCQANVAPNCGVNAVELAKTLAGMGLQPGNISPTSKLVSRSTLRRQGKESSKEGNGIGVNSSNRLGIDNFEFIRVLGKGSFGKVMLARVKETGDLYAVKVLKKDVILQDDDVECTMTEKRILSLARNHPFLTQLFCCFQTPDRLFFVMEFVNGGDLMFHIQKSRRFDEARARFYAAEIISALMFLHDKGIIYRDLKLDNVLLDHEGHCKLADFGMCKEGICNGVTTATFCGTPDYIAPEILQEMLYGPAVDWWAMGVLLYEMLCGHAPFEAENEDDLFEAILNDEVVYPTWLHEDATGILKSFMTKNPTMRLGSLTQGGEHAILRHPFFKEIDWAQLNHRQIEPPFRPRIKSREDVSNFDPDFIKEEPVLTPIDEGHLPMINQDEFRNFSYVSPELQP
Sequence of Protein kinase C beta type (Homo sapiens) (P05771 2-671 limits assumed): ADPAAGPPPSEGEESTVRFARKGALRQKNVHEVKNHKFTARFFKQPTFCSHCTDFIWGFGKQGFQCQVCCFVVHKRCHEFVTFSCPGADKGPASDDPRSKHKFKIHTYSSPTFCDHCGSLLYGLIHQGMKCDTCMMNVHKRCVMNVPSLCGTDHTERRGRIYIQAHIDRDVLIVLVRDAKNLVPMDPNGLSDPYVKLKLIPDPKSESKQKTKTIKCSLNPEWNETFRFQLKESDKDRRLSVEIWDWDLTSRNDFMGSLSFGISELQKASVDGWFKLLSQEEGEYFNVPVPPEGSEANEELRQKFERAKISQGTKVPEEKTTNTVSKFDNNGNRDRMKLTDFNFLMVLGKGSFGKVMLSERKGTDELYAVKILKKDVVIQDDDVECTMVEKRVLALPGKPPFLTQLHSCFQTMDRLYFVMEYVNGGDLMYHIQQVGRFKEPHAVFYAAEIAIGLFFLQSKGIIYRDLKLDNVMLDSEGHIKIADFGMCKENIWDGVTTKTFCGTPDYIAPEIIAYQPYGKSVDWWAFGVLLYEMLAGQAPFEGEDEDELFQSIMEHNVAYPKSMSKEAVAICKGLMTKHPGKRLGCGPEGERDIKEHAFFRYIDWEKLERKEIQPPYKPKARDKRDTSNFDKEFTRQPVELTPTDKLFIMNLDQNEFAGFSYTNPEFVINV

SMILES	inhibition [1] [%]	inhibition [2] [%]	inhibition [3] [%]	inhibition [4] [%]	inhibition [5] [%]	inhibition [6] [%]	inhibition [7] [%]	inhibition [8] [%]	inhibition [9] [%]	inhibition [10] [%]
O=C(Nc1n[nH]c2nc(-c3ccc(O)cc3)c(Br)cc12)C1CC1	5.57	2.91	5.49	5.38	36.9	6.11	36.5	6.81	12.9	12.7
NS(=O)(=O)c1ccc(N/N=C2\C(=O)Nc3ccc(-c4cnco4)cc32)cc1	2.95	-3.28	-2.27	-4.06	-1.84	1.26	0.36	3.38	1.24	-1.13
C[C@@H](Oc1cc(-n2cnc3ccc(OCC4CCN(C)CC4)cc32)sc1C(N)=O)c1ccccc1Cl	2.77	3.4	-1.07	1.11	5.2	1.4	3.67	5.52	5.34	3.17
NC(=O)Cc1ccccc1Oc1nccc(-c2c(-c3ccc(F)cc3)ncn2C2CCNCC2)n1	1.03	1.37	0.93	0.35	1.51	-0.44	3.18	3.28	0.22	4.12
c1ccc(-c2n[nH]cc2-c2ccnc(-c3ccc(OCCN4CCOCC4)cc3)c2)nc1	1.56	7.85	3.77	2.22	1.97	5.36	3.85	-2.82	-2.18	3.17
O=C(Nc1n[nH]c2nc(-c3ccco3)ccc12)C1CC1	2.58	1.78	4.07	-0.2	0.41	-0.22	-1.09	-0.3	1.42	-0.6
CCS(=O)(=O)c1ccc(OC)c(Nc2ncc(-c3ccccc3Cl)o2)c1	4.14	1.17	1.75	0.48	1.87	0.67	0.07	0.14	0.6	-2.72
O=C(Nc1n[nH]c2cc(-c3cc(F)ccc3F)ccc12)C1CC1	2.95	2.32	0.93	0.67	1.99	0.43	2.04	2.87	3.93	2.77
O=C1Nc2ccccc2/C1=C/Nc1ccc(-n2cncn2)cc1	2.38	1.48	4.31	0.43	1.82	0.83	2.25	8.55	5.57	0.54
COc1cccc(/C=N/Nc2ncnc3c2cnn3-c2cccc(OC)c2)c1	1.13	1.27	1.21	0.12	0.85	-0.96	0.85	5.46	4.14	3.43
CS(=O)(=O)CCNCc1ccc(-c2ccc3ncnc(Nc4ccc(OCc5ccccc5)c(Br)c4)c3c2)o1	2.06	-1.58	-1.94	-3.83	-2.95	0.95	-0.59	5.37	5.42	0.5
NC(=O)c1cc(-c2ccncc2)cc(-c2ccccc2)c1N	2.16	2.43	6.13	1.21	4.38	1.43	1.87	5.05	7.89	-0.73
c1ccc(Oc2ccc(Nc3ncc(-c4ccccc4)o3)cc2)cc1	3.8	1.26	5.43	1.03	1.47	1.14	0.76	-1.38	-0.47	1.13
O=C(Nc1ccc(Oc2ccc3[nH]c(NC(=O)c4ccccc4)nc3c2)cc1)Nc1cc(C(F)(F)F)ccc1F	1.16	1.01	1.45	0.3	1.8	0.29	3.18	1.1	4.58	3.6
CN(C)c1ccc2c(c1)/C(=C/Nc1ccc(S(N)(=O)=O)cc1)C(=O)N2	11.6	1.77	1.6	0.48	1.56	0.94	0.89	2.02	2.17	0.64
COc1ccc(C2=C(N3CCc4ccccc43)C(=O)NC2=O)cc1	4.19	1.7	1.99	1.46	3.07	1.02	2.88	2.61	6.52	4.16
C[C@@H](Oc1cc(-n2cnc3ccc(OC4CCN(C)CC4)cc32)sc1C(N)=O)c1ccccc1Cl	0.63	-1.89	-4.19	-3.4	0.64	0.95	3.55	2.46	4.62	0.71

SMILES	inhibition [1] [%]	inhibition [2] [%]	inhibition [3] [%]	inhibition [4] [%]	inhibition [5] [%]	inhibition [6] [%]	inhibition [7] [%]	inhibition [8] [%]	inhibition [9] [%]	inhibition [10] [%]
CCc1nccc2c1nc(-c1nonc1N)n2CC	0.73	1.21	4.19	1.25	2.71	2.42	20	4.76	21.1	-1.83
COc1ccc2cc(-c3c(-c4ccncc4)nc(-c4ccc([S+](C)[O-])cc4C)n3C)ccc2c1 (stereo not given)	0.48	2.01	21.8	0.33	1.35	2.04	13	0.16	0.69	-0.82
NS(=O)(=O)c1ccc(N/N=C2\C(=O)Nc3ccc(C(=O)NCCCn4ccnc4)cc32)cc1	3.57	2.3	2.8	0.48	3.66	0.75	3.15	3.58	4.66	3.24
N#Cc1ccc(Oc2nccc(-c3c(-c4ccc(F)cc4)ncn3C3CCNCC3)n2)cc1	8.47	2.63	5.75	0.69	2.61	1.45	2.93	6.05	5.43	1.87
COc1cc2ncn(-c3cc(OCCc4ccccc4)c(C(N)=O)s3)c2cc1OC	1.29	1.37	-1.08	0.95	1.14	0.05	-0.8	-1.3	0.58	1.89
NC(=O)c1cc(-c2ccc(F)cc2)cc(-c2ccncc2)c1N	1.54	1.46	3.06	0.16	1.21	-1.29	3.15	3.71	8.19	0.15
COc1cccc(-n2cnc3c(N/N=C/c4ccncc4)ncnc32)c1	0.77	-1.92	0.18	-2.58	-3.28	3.24	5.82	3.47	0.69	0.93
C#Cc1cccc(Nc2ncnc3ccc(OCCCCNCCS(C)(=O)=O)cc23)c1	1.83	-0.23	-0.04	-2.51	0.29	1.6	4.77	0.97	4.94	3.27
COc1ccc2ncn(-c3cc(O[C@H](C)c4ccccc4Cl)c(C(N)=O)s3)c2c1	0.22	-1.47	-1	-2.81	-1.38	1.09	2.58	5.09	3.95	0.98
O=C1Nc2ccc(I)cc2C1=Cc1cc(Br)c(O)c(Br)c1	1.34	2.28	2.5	0.27	0.59	0.25	1.41	5.57	2.17	2.32
CN(C)CCOc1ccc(-c2cc(-c3ccc4c(c3)CCC4=NO)c(-c3ccncc3)o2)cc1	0.51	2.75	21	-0.04	1.32	-1.02	4.4	0.38	-1.11	0.61
CCN(CC)Cc1ccc(Nc2nccc(-c3cnn4ncccc34)n2)cc1	0.96	-0.94	4.26	0.47	17.8	0.22	-5.55	5.27	7.25	0.4
COc1cc2ncn(-c3cc(OCc4cccs4)c(C(N)=O)s3)c2cc1OC	3.07	-0.85	-2.23	-2.88	-2.59	5.39	8.77	4.49	4.09	4.75
Fc1ccc(-c2c(-c3ccncc3)nc3n2CCS3)cc1	2.05	-0.65	13.2	-2.65	-2.48	2.56	15.9	-2.42	7.59	1
CCC(=O)Nc1ccc(C)c(-c2ccc(C(=O)NCC3CC3)cc2)c1	2.1	2.1	1.49	-0.25	0.8	0.07	-0.89	5.65	3.46	0.1
Cc1ccc(NC(=O)c2ccoc2)cc1-c1ccc(C(=O)NCC2CC2)cc1	0.18	2.1	2.23	-0.03	0.82	1.84	1.76	4.75	3.88	-1.55
Cc1ccc(C(=O)NC(C)C)cc1-c1ccc(C(=O)NCC2CC2)cc1	-3.15	-2.08	-1.32	-0.49	0.46	-0.62	-0.82	-2.29	-3.07	-0.67

Reference: ChEMBL document CHEMBL1961873, “Compounds: GSK PKIS; Assays: Nanosyn kinase panel” (2012)
